Rows were chosen to be rich in hits. Some 13% of all compounds tested hit in one or more screens of this group.
USP10 inh: inhibitors of human USP10 deubiquitinase. inhibition, % at 20 µM. Ubiquitin carboxyl-terminal hydrolase 10 (Homo sapiens), Q14694. purified USP10, Ub-rhodamine fluorescence, 60 min. 1.1% of 47,000 active
USP30 block: inhibitors of human USP30 deubiquitinase. Ubiquitin carboxyl-terminal hydrolase 30 (Homo sapiens), Q70CQ3. 5.3% of 47,000 active. purified USP30, Ub-rhodamine cleavage fluorescence. AID 1645860, 2021. inhibition, % at 25 µM
USP8 block: inhibitors of human USP8 deubiquitinase; 4.2% of 47,000 active; AID 1645853, 2021; purified USP8, Ub-rhodamine cleavage fluorescence, 30 min; inhibition, % at 20 µM; Ubiquitin carboxyl-terminal hydrolase 8 (Homo sapiens), P40818
OTUD3 inh: inhibitors of human OTUD3 deubiquitinase. OTU domain-containing protein 3 (Homo sapiens), Q5T2D3. purified OTUD3, Ub-rhodamine fluorescence, 2 h. inhibition, % at 25 µM. 0.7% of 47,000 active. AID 1645858, 2021
USP17 inh: inhibitors of human USP17 deubiquitinase; purified USP17, Ub-rhodamine cleavage fluorescence, 3 h; inhibition, % at 50 µM; 6.5% of 47,000 active
Target sequence (A8MUK1 whole entry, looked up): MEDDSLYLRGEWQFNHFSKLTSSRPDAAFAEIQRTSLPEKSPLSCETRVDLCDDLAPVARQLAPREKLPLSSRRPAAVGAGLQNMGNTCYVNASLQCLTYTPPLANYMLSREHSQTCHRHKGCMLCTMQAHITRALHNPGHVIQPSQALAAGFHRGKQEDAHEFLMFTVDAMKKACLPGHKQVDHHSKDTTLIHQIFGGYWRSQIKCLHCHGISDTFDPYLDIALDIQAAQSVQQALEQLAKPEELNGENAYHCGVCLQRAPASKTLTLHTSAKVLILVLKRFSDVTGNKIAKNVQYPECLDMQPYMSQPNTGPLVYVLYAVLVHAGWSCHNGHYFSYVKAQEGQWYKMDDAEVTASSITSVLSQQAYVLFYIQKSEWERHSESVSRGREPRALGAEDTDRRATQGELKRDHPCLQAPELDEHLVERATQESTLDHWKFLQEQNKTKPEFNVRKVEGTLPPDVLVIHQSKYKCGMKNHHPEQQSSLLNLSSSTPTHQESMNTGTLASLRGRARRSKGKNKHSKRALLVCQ
USP28 block: inhibitors of human USP28 deubiquitinase; Ubiquitin carboxyl-terminal hydrolase 28 (Homo sapiens), Q96RU2; purified USP28, Ub-rhodamine cleavage fluorescence, 30 min; inhibition, % at 25 µM; 3% of 47,000 active; AID 1645857, 2021
Numbers stand for hits; – = inactive; · = no result given. No stated cut-off is given here; in the data, active means inhibition above about 30%; inactive means the rest.

SMILES	USP10 inh	USP30 block	USP8 block	OTUD3 inh	USP17 inh	USP28 block
Cc1ccc(C(=O)NCCC(c2ccccc2)c2ccccc2)o1	–	–	–	–	–	31.1
COc1c(O)c(O)c2c(=O)cc(-c3ccc(O)cc3)oc2c1OC	–	–	–	46	67	40
CN1C(=O)CCC12CCCN(S(=O)(=O)c1ccccc1)CC2 (centres undefined)	–	–	–	–	–	–
N#Cc1cnc2ccccc2c1N1CCC(C(=O)N2CCCCCC2)CC1	–	–	–	–	–	–
Cc1ccc(NC(=O)c2cn(CC(O)c3ccc4c(c3)OCO4)nn2)cc1 (centres undefined)	–	47	–	–	46	–
O=C(COc1ccc([N+](=O)[O-])cc1Cl)Nc1ccc2c(c1)CCC2	–	–	–	–	–	–
COC(=O)c1cccc(NC(=O)c2ccc(OC)c(S(=O)(=O)N3CCCc4ccccc43)c2)c1	–	–	–	–	–	–
CN1CCN(C(=O)c2oc3ccccc3c2NC(=O)c2ccc(F)cc2)CC1	–	–	41	–	–	–
COCCN(C(=O)Cc1ccccc1)c1nc(-c2ccc(OC)cc2)cs1	–	–	–	–	–	–
CC(=O)c1ccc(NC(=O)CN(CC(=O)Nc2ccc(C(C)=O)cc2)Cc2ccccc2)cc1	–	·	–	–	–	·
CC1CCN(C(=O)CSc2nc(N)c3c4c(sc3n2)CN(C)CC4)CC1	–	–	–	–	–	–
O=C(Nc1ccc2c(c1)OCO2)C1CCN(C(=O)c2ccc3n[nH]nc3c2)CC1	–	–	36	–	–	45
Cc1cccc(OCCn2c(NC(=O)c3ccc(Cl)cc3)nc3ccccc32)c1	–	–	66	–	–	–
O=S(=O)(Nc1ccccc1Oc1ccccc1)c1ccccc1C(F)(F)F	–	31	–	–	–	–
COc1ccc(-c2nc(NC(=O)c3c(-c4ccccc4)noc3C)sc2C)cc1	–	–	–	–	–	–
Cc1ccc(NC(=O)Nc2ccc(C)n(CC(=O)Nc3ccc(C)c(C)c3)c2=O)cc1	66	–	93	–	–	–
Cc1cccc(NC(=O)C(=O)NCC(c2cccnc2)N2CCc3ccccc3C2)c1 (centres undefined)	–	–	61	–	–	–
COc1ccc(CNc2nc3ccccc3n2Cc2ccccc2)cc1	–	–	–	–	–	–
CC(=O)Nc1ccc(C(=O)Nc2cccc(-c3noc(C)n3)c2)cc1	–	·	–	–	48	·
COc1ccc(S(=O)(=O)N2CCCC(c3nn(C)c4nccnc34)C2)cc1 (centres undefined)	–	–	–	–	–	–
COc1ccc(-c2nc3c(c(=O)c4ccccc4n3C)c(=O)n2CC(C)C)cc1	–	–	–	–	34	–
COc1ccc(C(C)=O)cc1COC(=O)c1ccc2c(c1)S(=O)(=O)N=C1CCCCCN12	–	38	–	–	45	–
COc1ccc(CN2CCC3(CC2)OCCc2cnc(C)nc23)c(OC)c1	–	31.9	–	–	–	–
COc1ccccc1C(=O)Nc1ccc2c(c1)Sc1ncccc1C(=O)N2C	–	–	–	–	–	–
COc1ccc(NC(=O)c2cc(S(=O)(=O)N(C)C)ccc2N2CCCC2)cc1Cl	–	–	–	–	–	–
SMILES	USP10 inh	USP30 block	USP8 block	OTUD3 inh	USP17 inh	USP28 block
O=C(C1CN(C(=O)c2cccc(Oc3ccccc3)c2)c2ccccc2O1)N1CCOCC1 (centres undefined)	–	–	–	–	–	–
O=C(Nc1ccccc1)c1csc(-c2ccc3c(c2)CCO3)n1	–	–	–	–	–	–
COc1cc2c(=O)n(Cc3ccccc3)c(=O)n(CC(=O)N3CCCc4ccccc43)c2cc1OC	–	33.8	–	–	–	–
COc1c(C2CCCN2CC(=O)N2CCC(C)CC2)c(C)nn1C (centres undefined)	–	–	–	–	–	–
O=C(Cn1cnc2c(cnn2-c2ccccc2)c1=O)Nc1cccc([N+](=O)[O-])c1	–	–	–	–	42	–
CCN(C(=O)c1cccc(-n2nc(C)cc2C)c1)[C@H]1C[C@@H](c2ccccc2)OC2(CCNCC2)C1	–	34.3	–	–	–	–
O=C(Oc1coc(CSc2ncccn2)cc1=O)c1ccccc1Br	–	–	36	–	–	–
O=C(NCCc1c[nH]c2ccccc12)c1noc2c1CCc1sccc1-2	–	–	–	–	32	–
Cc1cccc(NC(=O)Cc2nnc(-c3ccc4ncccc4c3)o2)c1	–	–	–	–	–	–
CCOC(=O)c1ccc(NC(=O)Cn2cnc3c(nnn3-c3cccc(Cl)c3)c2=O)cc1	–	–	–	–	33	–
Cc1ccc(NC(=O)C2CCCC2)cc1S(=O)(=O)N1CCOCC1	–	–	–	–	–	–
Cc1nnc2ccc(-c3ccc(NS(=O)(=O)c4ccccc4F)cc3)nn12	–	–	–	–	43	–
CC1CCN(c2ccc3nnc(CCC(=O)NCc4ccc(CN5CCOCC5)o4)n3n2)CC1	–	–	–	–	–	31
N#Cc1ccc(NC(=O)Nc2cccn(Cc3c(F)cccc3Cl)c2=O)cc1	–	–	89	–	78	41
O=C(Nc1cnc(N2CCCC2)nc1)c1c(F)cccc1Cl	–	–	–	–	–	–
CCC(C)C1OC(=O)C(CCC(=O)O)N(C)C(=O)C(C(C)C)NC(=O)C2CCCCN2C(=O)[C@H]([C@H](C)CC)NC(=O)C(CCC(=O)O)N(C)C(=O)C(C(C)C)N(C)C(=O)CNC(=O)C2CCCN2C(=O)C(Cc2ccccc2)NC1=O (some centres undefined)	–	–	–	–	–	–
CCCCN1CC(C(=O)Nc2ccc(C(=O)Nc3ccc(Cl)cc3)cc2)CC1=O (centres undefined)	–	63.6	–	–	–	–
Cn1c(=O)c2c(ncn2CCOc2ccc(F)cc2)n(C)c1=O	–	–	–	–	–	33.3
Cc1ccc(NC(=O)CCc2nc3sc4c(c3c(=O)[nH]2)CCCC4)cc1F	–	–	–	–	–	–
O=C(Cn1ccc2ccc(N3CCOCC3)nc21)N1CCN(c2ccccc2)CC1	–	–	–	–	–	–
CCC(=O)N1CCN(c2nc3c(s2)CC(C(=O)Nc2cccc(F)c2)CC3)CC1 (centres undefined)	–	–	–	–	–	–
CC(C)(C)c1nn(-c2ccc(Cl)cc2)c2[nH]c(=O)c(CNCCc3ccccc3)cc12	–	–	–	–	–	–

Source: PubChem BioAssay
